The values that follow come from PubChem BioAssay (NCI).

Where “and” joins values, the source holds several entries; their conditions need not be identical. Identical values can stand only once. The panel holds about 83,000 compounds, 20% with a hit somewhere; the sample as a whole holds those more often.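 96-well plates, one dose, 48 hours. Percent growth reported; active if below 10.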 Calls of active or inactive are those of the source.

Some test systems named below: SK-MEL-2 melanoma; EKVX NSCLC; SN12C renal; UO-31 renal; TK-10 renal; ACHN renal; CAKI-1 renal; A498 renal; CCRF-CEM leukemia; MOLT-4 leukemia.
What all share (assay): NCI-60 one-dose screen, 48 h (100 = growth as untreated, 0 = no growth, -100 = all killed)
Holding throughout (conditions): 10 µM unless noted

With `CCCCCCCOc1ccc(S(=O)(=O)Nc2ccc(C)c(F)c2C(=O)O)cc1`, the growth is 102% (inactive) with SK-MEL-2 melanoma; 95.4% (inactive) in the assay with EKVX NSCLC; 94.9% (inactive) in the assay with SN12C renal; 75% (inactive) with UO-31 renal; 96.2% (inactive) in the assay with TK-10 renal; 101% (inactive) in the assay on ACHN renal. Besides, the growth with CAKI-1 renal is 93% (inactive); in the assay with A498 renal, 102% (inactive); with CCRF-CEM leukemia, 81.6% (inactive); with MOLT-4 leukemia it was 98.3% (inactive).
`Nc1nnc(-c2cncc(Br)c2)c(-c2c[nH]c3ccc(Br)cc23)n1`: the growth with SK-MEL-2 melanoma is 55.4% (inactive); in the assay with EKVX NSCLC, 65.7% (inactive); with SN12C renal it was 57.6% (inactive); in the assay with UO-31 renal, 34.8% (inactive); with TK-10 renal, 97.7% (inactive); in the assay on ACHN renal, 56.5% (inactive). The growth was 46% (inactive) in the assay with CAKI-1 renal, 92.7% (inactive) in the assay on A498 renal, 44.1% (inactive) in the assay with CCRF-CEM leukemia and 33% (inactive) with MOLT-4 leukemia.
Consider `CN1C(=O)/C(=C\C(=O)c2cc3ccccc3oc2=O)c2ccccc21`, for which the growth with SK-MEL-2 melanoma was 65.1% (inactive); in the assay on EKVX NSCLC, 63.6% (inactive); in the assay on SN12C renal, 66.3% (inactive); in the assay with UO-31 renal it was 53.6% (inactive); with TK-10 renal, 98% (inactive); in the assay on ACHN renal it was 25.3% (inactive). In addition, the growth is 65.2% (inactive) in the assay with CAKI-1 renal, 160% (inactive) in the assay with A498 renal, 43.4% (inactive) in the assay with CCRF-CEM leukemia and 50.4% (inactive) in the assay with MOLT-4 leukemia.
`NC(=O)c1ccc(-c2ccc3ncnc(N4CCc5cc(F)c(Cl)cc54)c3c2)cn1`: the growth was 95.2% (inactive) with SK-MEL-2 melanoma; 19.5% (inactive) in the assay with EKVX NSCLC; 61.9% (inactive) in the assay on SN12C renal; 33.1% (inactive) in the assay on UO-31 renal; 28.2% (inactive) in the assay on TK-10 renal; 30.3% (inactive) in the assay with ACHN renal. Moreover, the growth in the assay on CAKI-1 renal is 31.1% (inactive); in the assay with A498 renal, 74.7% (inactive); with CCRF-CEM leukemia, 44.2% (inactive); in the assay with MOLT-4 leukemia, 18.4% (inactive).
Consider `O=C(Nc1ccc(-c2ccc3c(c2)NC(=O)/C3=C\c2ccc[nH]2)cc1)Nc1ccc(Cl)c(C(F)(F)F)c1`, for which the growth was 34.2% (inactive) with SK-MEL-2 melanoma; 25.3% (inactive) with EKVX NSCLC; 19.4% (inactive) with SN12C renal; 36.1% (inactive) in the assay on UO-31 renal; 42.1% (inactive) in the assay on TK-10 renal; 37.3% (inactive) with ACHN renal. In addition, the growth with CAKI-1 renal was 39.3% (inactive); in the assay on A498 renal it was 39.2% (inactive); in the assay on CCRF-CEM leukemia, 27.4% (inactive); in the assay on MOLT-4 leukemia, 9.33% (active).
Regarding `Cn1cc(-c2cc(N)n3nc(-c4c[nH]c5ccc(Cl)cc45)cc3n2)c2cc(Br)cnc21`, the growth with SK-MEL-2 melanoma was -49.9% (active); with EKVX NSCLC, 0.312% (active); in the assay on SN12C renal it was 42.5% (inactive); with UO-31 renal, -39.3% (active); in the assay on TK-10 renal it was -53.1% (active); with ACHN renal, -76.3% (active). The growth is -63% (active) in the assay on CAKI-1 renal, 29% (inactive) in the assay with A498 renal, -66.1% (active) in the assay on CCRF-CEM leukemia and -56.2% (active) in the assay on MOLT-4 leukemia.
On to `O=C(c1ccc(O)cc1)C1[C@H](c2ccccc2Br)[C@@H](c2ccccc2)NC12C(=O)Nc1ccccc12` (stereo not given in full), for which the growth with SK-MEL-2 melanoma was -3.4% (active); in the assay on EKVX NSCLC, 28.3% (inactive); in the assay with SN12C renal, 30.2% (inactive); in the assay on UO-31 renal, 28.9% (inactive); with TK-10 renal, 49.9% (inactive); in the assay on ACHN renal it was 25.9% (inactive). Besides, the growth in the assay with CAKI-1 renal is 23.6% (inactive); in the assay on A498 renal, 52.1% (inactive); with CCRF-CEM leukemia it was 21.3% (inactive); with MOLT-4 leukemia, 3.1% (active).
On to `N#CCc1nnc(NC(=O)c2ccc(-n3c(=O)[nH]c4ccccc4c3=O)cc2)s1`, for which the growth in the assay on SK-MEL-2 melanoma is 97.7% (inactive); in the assay on EKVX NSCLC, 94.8% (inactive); in the assay on SN12C renal, 95.4% (inactive); in the assay with UO-31 renal, 66.7% (inactive); in the assay on TK-10 renal, 104% (inactive); in the assay on ACHN renal it was 92.1% (inactive). In addition, the growth in the assay on CAKI-1 renal was 86.3% (inactive); with A498 renal it was 96.2% (inactive); in the assay with CCRF-CEM leukemia, 101% (inactive); with MOLT-4 leukemia, 103% (inactive).
As to `CCCCNc1ccc2c3c(cccc13)C(=O)N(NCC(O)COc1ccc3c(C)cc(=O)oc3c1)C2=O` (stereo not given), the growth is 96.9% (inactive) in the assay with SK-MEL-2 melanoma; 77.4% (inactive) in the assay on EKVX NSCLC; 94.5% (inactive) with SN12C renal; 43.5% (inactive) in the assay with UO-31 renal; 153% (inactive) in the assay with TK-10 renal; 86.2% (inactive) in the assay with ACHN renal. Also, the growth was 85.6% (inactive) in the assay with CAKI-1 renal, 89.2% (inactive) in the assay with A498 renal, 84.2% (inactive) in the assay with CCRF-CEM leukemia and 77.7% (inactive) with MOLT-4 leukemia.
In the case of `CC(=O)c1c2c(c3ccc4c5ccccc5ccc4n13)C(=O)c1ccccc1C2=O`, the growth with SK-MEL-2 melanoma is 93.3% (inactive); with EKVX NSCLC it was 77% (inactive); in the assay with SN12C renal, 89.9% (inactive); in the assay with UO-31 renal, 59.3% (inactive); with TK-10 renal, 118% (inactive); in the assay with ACHN renal, 75.6% (inactive). The growth in the assay on CAKI-1 renal was 85.6% (inactive); in the assay with A498 renal it was 189% (inactive); with CCRF-CEM leukemia it was 99.9% (inactive); with MOLT-4 leukemia, 90.6% (inactive).
On to `CN(C)c1nc(NCCNS(=O)(=O)c2ccc(C(=O)/C=C/c3ccc(F)cc3)cc2)nc(N2CCOCC2)n1`, for which the growth in the assay on SK-MEL-2 melanoma was 62.2% (inactive); with EKVX NSCLC it was 59% (inactive); in the assay with SN12C renal it was 64.3% (inactive); in the assay on UO-31 renal, 60.1% (inactive); in the assay on TK-10 renal, 72.2% (inactive); with ACHN renal, 78.6% (inactive). The growth in the assay on CAKI-1 renal is 57.3% (inactive); with A498 renal, 86.5% (inactive); with CCRF-CEM leukemia, 22.5% (inactive); in the assay on MOLT-4 leukemia it was -6.53% (active).
With `Nc1cccc(-n2c(COc3ccc(I)cc3)nc3ccccc32)c1`, the growth was 82.5% (inactive) and 105% (inactive) with SK-MEL-2 melanoma; 70.4% (inactive) and 102% (inactive) in the assay with EKVX NSCLC; 90.2% (inactive) and 103% (inactive) with SN12C renal; 43.6% (inactive) and 81.3% (inactive) in the assay with UO-31 renal; 112% (inactive) and 98.6% (inactive) in the assay on TK-10 renal; 81.9% (inactive) and 103% (inactive) in the assay with ACHN renal. Also, the growth with CAKI-1 renal was 56.8% (inactive) and 97.2% (inactive); in the assay on A498 renal, 112% (inactive) and 132% (inactive); with CCRF-CEM leukemia it was 82.8% (inactive) and 99.3% (inactive); in the assay on MOLT-4 leukemia, 71.5% (inactive) and 99.8% (inactive).
